Data from PubChem BioAssay AID1347044 (National Center for Advancing Translational Sciences (NCATS), 2019).
About 1,100 (79%) of roughly 1,400 compounds were called active. About 20% were inconclusive and are not listed. Calls follow the shape of the full dose curve. The set was probably picked from earlier hits. The list is a sample of the results.

These compounds were tested against Atrial natriuretic peptide receptor 1 (Homo sapiens) (UniProt P16066) (assay: Natriuretic polypeptide receptor (hNpr1) antagonism - Confirmation). Conditions: HEK293 hNpr1 cGMP GloSensor luminescence, ANP-stimulated; series mostly up to 57.6 µM.
Chain of Atrial natriuretic peptide receptor 1 (Homo sapiens) (P16066 whole entry, looked up, the tested form may be a part): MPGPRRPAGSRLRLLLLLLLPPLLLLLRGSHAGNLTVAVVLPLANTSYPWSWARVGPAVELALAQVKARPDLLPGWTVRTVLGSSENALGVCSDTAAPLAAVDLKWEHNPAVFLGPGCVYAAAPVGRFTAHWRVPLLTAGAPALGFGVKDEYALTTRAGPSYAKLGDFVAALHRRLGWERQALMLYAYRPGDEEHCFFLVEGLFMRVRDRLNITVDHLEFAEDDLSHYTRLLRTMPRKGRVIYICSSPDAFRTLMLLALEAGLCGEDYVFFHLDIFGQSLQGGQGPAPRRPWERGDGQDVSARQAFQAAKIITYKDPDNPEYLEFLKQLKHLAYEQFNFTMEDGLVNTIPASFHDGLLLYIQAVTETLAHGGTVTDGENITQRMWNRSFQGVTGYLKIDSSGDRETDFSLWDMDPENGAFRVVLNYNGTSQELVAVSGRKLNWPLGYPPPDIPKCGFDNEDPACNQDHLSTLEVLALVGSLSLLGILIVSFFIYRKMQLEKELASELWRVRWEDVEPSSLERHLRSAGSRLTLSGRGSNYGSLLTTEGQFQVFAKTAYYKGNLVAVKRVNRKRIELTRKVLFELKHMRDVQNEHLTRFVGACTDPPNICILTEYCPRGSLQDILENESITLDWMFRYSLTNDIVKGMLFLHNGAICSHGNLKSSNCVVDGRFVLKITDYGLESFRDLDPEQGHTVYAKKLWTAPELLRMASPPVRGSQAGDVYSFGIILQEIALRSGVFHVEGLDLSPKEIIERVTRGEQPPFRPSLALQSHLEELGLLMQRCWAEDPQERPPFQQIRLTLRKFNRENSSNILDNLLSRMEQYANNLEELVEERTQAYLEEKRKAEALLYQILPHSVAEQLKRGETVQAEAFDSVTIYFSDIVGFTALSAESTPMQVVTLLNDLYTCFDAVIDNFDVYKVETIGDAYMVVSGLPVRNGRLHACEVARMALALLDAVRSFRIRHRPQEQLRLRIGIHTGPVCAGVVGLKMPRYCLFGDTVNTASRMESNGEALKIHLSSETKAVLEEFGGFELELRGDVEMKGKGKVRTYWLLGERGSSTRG
Experimental: In order to identify small molecular compounds that inhibit the hNpr1 receptor we developed a high-throughput assay to measure inhibition of the guanylate cyclase activity of the receptor. cGMP production was measured using a circular permutated Firefly luciferase (FLuc) enzyme functionally linked to the cGMP binding domain of human phosphodiesterase 5 (GloSensor technology pGS-40F, (Fan, F. et al. 2008). The cGMP-sensor was expressed in human embryonic kidney 293 (HEK-293) cells and FLuc activity was measured after stimulation with hNrp agonist peptide. hNrp agonists activates the receptor's associated guanylyl cyclase (GC) domain producing cGMP which then binds to the GloSensor resulting in FLuc activation, the enzymatic activity of which can be measured as bioluminescence with addition of luciferin substrate. A cytotoxicity counter-screen using the HEK-hNpr1-cGMP-sensor cells was also performed on the follow-up compounds. F. Fan, B. F. Binkowski, B. L. Butler, P. F. Stecha, M. K. Lewis, K. V. Wood, Novel genetically encoded biosensors using firefly luciferase. ACS Chem Biol 3, 346-351 (2008).
PROTOCOL TABLES (as described by Inglese J, Shamu CE and Guy RK. 2007) SEQUENCE No. (e.g., 1, 2, 3, etc.); PARAMETER (e.g., Cells, Incubation, Reagent, etc.); VALUE and DESCRIPTION. GLOSENSOR PROTOCOL 1. Cells. Seed 1500 HEK293 cGMP-sensor cells expressing hNpr1 per well in 4uL into Greiner 1536-well white/solid bottom high base, tissue culture-treated plates. 2. Incubation. Incubate plated cells at 37C in 5% CO2, 95% RH overnight. 3. Reagent. Add 1uL per well GloSensor reagent from Promega (2% final concentration) or CO2 independent media vehicle control to respective columns of Greiner 1536-well plates. 4. Incubation. Incubate plated cells at room temperature for 2 h, protect from light. 5. Compounds. Library compounds and A-71915 control added at 23 nL per well, transferred by Pin Tool. 6. Incubation. Incubate plated cells for 30 min. at room temperature, protect from light. 7. Detector. GloSensor baseline pre-read luminescence measured using CCD-based camera (Viewlux). 8. Compound. Add 1uL of hNppA peptide to 0.1 nM final concentration to stimulate hNpr1 or CO2 independent media as vehicle control. 9. Incubation. Incubate treated cells at room temperature for 20 min., protect from light. 10. Detector. GloSensor post-hNppA luminescence measured using CCD-based camera (Viewlux). NOTES (numbers refer to Sequence numbers above) 1. HEK293 cells expressing hNpr1 and GIP/pGS-40F grown to 85-95% confluence (48-72 h) in T175 culture flasks (CO2 independent media supplemented with 10% FBS, 1% Pen/Strep antibiotics and 1 ug/mL puromycin). Trypsinize and harvest cells from T175 culture flasks and filter through 40 um cell strainer. Cells counted with Invitrogen Countess (30,000,000 - 50,000,000 cells/flask). Cells diluted to a final concentration of 375 cells/uL in CO2 independent media and a Millipore multidrop used to dispense 1500 cells per well (4uL/well) into 13 1536-well Greiner White/Solid bottom, high base tissue-culture treated (TC) plates and one Aurora 1536-well Black/Clear bottom, low base, TC plate (for visual inspection of cell health throughout the duration of the assay). 2. Cells incubated overnight at ambient temperature, 24 h. at 37C in 95% RH incubator protected from light, covered with metal lid with gas-exchange holes. 3. Prepare GloSensor Reagent (Promega): Reconstitute GloSensor luciferase substrate by adding 8.2mL Hepes buffer to 250mg substrate, mix well, protect from light and stored at -80C. Prepare a fresh 12% GloSensor solution in CO2 independent supplemented plating media (see above). Mix well and store at ambient temperature, protected from light. 1uL 12% GloSensor Luciferase Reagent added (2% final concentration) to respective columns of 13 x 1536-well Greiner plate with BioRaptr, 1uL CO2 independent plating media added to respective columns as vehicle control with BioRaptr. 4. […]
Also: nearly all actives have a fitted effect of over 70% in size.
Potency is read from the fitted curve at half-maximal effect.

Potency, active:
C1CCC(COCCc2noc(C3CNC3)n2)C1 21.7 µM, O=C(Cc1c[nH]c2ncc(-c3ccccc3F)cc12)N1CCOCC1 31.4 µM, Cc1noc(C)c1-c1cc(-c2ccccc2Oc2ccccc2)cn2cncc12 19.8 µM, CC(C)c1cc(C(=O)N2CCC(n3cc(-c4ccccn4)nn3)CC2)n(C)n1 13.7 µM, COc1cccc(NC(=O)Cn2c(N(C)Cc3ccccc3)nc(C)cc2=O)c1 10.9 µM, O=C(c1ccc(F)cc1Cl)N1CCC(n2cc(-c3nc(-c4ccccc4)no3)nn2)C1 (centres undefined) 4.32 µM, COc1ccc(OCC2(C)COc3ccc(C(=O)Nc4cccnc4)cc3N2)cc1 (centres undefined) 35.3 µM, Cc1ccc(OCc2nc(C3CCN(C(=O)CCc4nc5ccc(Cl)cc5[nH]4)CC3)no2)cc1 24.3 µM, Cc1ccc2c(c1)nc1n2[C@@H](CNS(=O)(=O)c2ccccc2)COC1 35.3 µM, N#Cc1cccc(CN2CCC(C3=NC(O)c4cc(F)ccc4N3)CC2)c1 (centres undefined) 15.3 µM, COC(=O)c1cccc(NC(=O)CCNc2c(C)nc3cnccn23)c1 21.7 µM, COc1ccc(CN2C(=O)CO[C@H]3CN(Cc4ccc5c(c4)OCO5)C[C@H]32)cc1 31.4 µM, OC1(Cc2cc(-c3ccccc3)no2)CCN(c2ncncn2)CC1 7.69 µM, Cc1ccc(C(=O)N2CCN(c3cc(-c4ccc(Cl)cc4)[nH]n3)CC2)c(C)c1 6.11 µM, COc1cccc(-c2noc(CC3CCN(C(=O)c4ccc(F)cc4)CC3)n2)c1 6.11 µM, O=C(c1ccccc1)N1CCNc2cnc(Nc3cccc(C(F)(F)F)c3)nc2C1 31.4 µM, Cc1ccc2nc(C3CCCN(Cc4ccc(C#N)cc4)C3)[nH]c(=O)c2c1 (centres undefined) 24.3 µM, O=C1c2cnc(-c3ccc(Cl)cc3)nc2OCCN1Cc1ccccc1 35.3 µM, COc1ccc(C2Cn3nnc(C(=O)N4CCN(C(=O)c5cccc(Cl)c5)CC4)c3CO2)cc1 (centres undefined) 13.7 µM, CC(C)(C)c1csc(NC(=O)c2ccc3c(c2)OCCN(C2CCC2)C3)n1 35.3 µM, Cc1noc(C)c1-c1cnc2[nH]cc(CC(=O)N3CCOCC3)c2c1 31.4 µM, COc1ccc(S(=O)(=O)N2CCc3c(C(=O)NCCc4ccccn4)cccc32)cc1 24.3 µM, COc1ccc(CC(=O)N2CCC(Cc3nc(-c4ccccc4)no3)CC2)cc1OC 12.2 µM, O=C(c1ccccc1)N1CCC(C(=O)N2CCC(Cc3nc(-c4ccc(F)cc4)no3)CC2)CC1 17.2 µM, CC(C)c1noc(-c2cn(C3CCN(C(=O)c4ccc(N(C)C)cc4)C3)nn2)n1 (centres undefined) 15.3 µM, O=C(c1ccc(F)cc1F)N1CCN(c2cc(-c3ccc(Cl)cc3)[nH]n2)CC1 17.2 µM, O=c1[nH]c(C2CCCN(Cc3ccccn3)C2)nn1-c1ccc(Cl)cc1 (centres undefined) 6.85 µM, Cc1nc(-c2ccncc2)ncc1C(C)Nc1ncnc(C)c1C (centres undefined) 21.7 µM

Potency, inactive:
COc1cccc(C2C(C(=O)Nc3ccccc3)=C(C)N=C3SC=C(CC(=O)NCC(C)C)N32)c1 (centres undefined)
